Source: PubChem
C diff growth – C. difficile growth inhibition. Clostridium difficile clinical isolate growth, OD600, 24 h; active compounds read low. growth activity, negative = inhibition, % at 16 µg/mL (by protocol). 0.25% of 86,000 active. AID 1259249;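 active = mean growth activity at or below -80% and every replicate also at or below -80%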
Pf Dd2 growth – inhibitors of Plasmodium falciparum Dd2 growth | P. falciparum Dd2 growth, SYBR Green, 72 h; active compounds read low | activity change, % at 10 µM | 2.3% of 94,000 active; in the data active = activity change below about -80%
Tcruzi prolif – blocks T. cruzi growth in NIH3T3 culture | inhibition, % at 8.34 µM | T. cruzi beta-gal in NIH3T3, GalScreen luminescence, 90 h | 5.9% of 77,000 active;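 active = mean inhibition above about 93%, with at least 55% of replicates each passing it, limit read from the data, passing the limit was not always enough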
Each line names hits and unclear results; the compound was inactive in the other large screens; ! = not confirmed by another sample. Sampled rows, rich in hits. Any-hit rate of the full collection: about 6.8%.

O=C(C[C@H]1CC[C@@H]2[C@H](COC[C@H](O)CN2CCC(F)(F)F)O1)N1CCC(Cc2ccccc2)CC1	none
Cc1noc(C)c1NC(=O)N(C)C[C@@H]1Oc2c(NC(=O)c3ccncc3)cccc2C(=O)N([C@H](C)CO)C[C@H]1C	none (no result: C diff growth)
COc1ccc(CNC(=O)C[C@H]2CC[C@@H](NC(=O)c3cccc(F)c3)[C@@H](CO)O2)cc1	none (no result: C diff growth)
CCC(=O)NC[C@@H]1[C@@H](c2ccc(C3=CCCC3)cc2)[C@@H](CO)N1CC1CCCC1	none (no result: Tcruzi prolif)
C[C@@H]1CN([C@@H](C)CO)C(=O)c2cccc(NC(=O)Nc3ccc4c(c3)OCO4)c2O[C@H]1CN(C)Cc1ccc(Cl)c(Cl)c1	none (no result: C diff growth)
C[C@@H]1CCCCO[C@@H](CN(C)C(=O)CCCN(C)C)[C@H](C)CN([C@H](C)CO)C(=O)c2cc(NC(=O)CCCN(C)C)ccc2O1	none
C[C@H](CO)N1C[C@H](C)[C@@H](CN(C)C(=O)Nc2cccc(C(F)(F)F)c2)OCc2ccccc2-c2c(n(C)c3ccccc23)C1=O	Pf Dd2 growth -86 (no result: Tcruzi prolif)
N#C[C@@H]1[C@H](c2ccc(-c3cccnc3)cc2)[C@H](CO)N1C(=O)C1CCC1	none
C[C@@H]1CCCCO[C@@H](CN(C)CC2CCCCC2)[C@@H](C)CN([C@@H](C)CO)C(=O)c2cc(NC(=O)Nc3cccc4ccccc34)ccc2O1	Pf Dd2 growth -82
Cn1cnc(S(=O)(=O)N2CCCCN3[C@H](C2)[C@@H](c2ccc(C#CC4CC4)cc2)[C@@H]3CO)c1	none
CCCC#Cc1ccc2c(c1)O[C@H](CN(C)S(=O)(=O)c1cccc(OC)c1)[C@@H](C)CN([C@@H](C)CO)S2(=O)=O	none (no result: C diff growth, Tcruzi prolif)
C[C@@H]1CN([C@@H](C)CO)C(=O)c2cccc(NC(=O)Nc3ccc(C(F)(F)F)cc3)c2O[C@H]1CN(C)Cc1ccc(C(=O)Nc2ccccc2N)cc1	Pf Dd2 growth -85 (no result: Tcruzi prolif)
COCC(=O)Nc1ccc2c(c1)[C@@H]1C[C@@H](CC(=O)NCc3ccc(Cl)cc3)O[C@H](CO)[C@@H]1O2	none
Cc1noc(C)c1S(=O)(=O)N(C)C[C@H]1OCCCC[C@H](C)Oc2ccc(NC(=O)c3ccccc3)cc2C(=O)N([C@@H](C)CO)C[C@@H]1C	Pf Dd2 growth -86.5
C[C@@H]1CN([C@@H](C)CO)C(=O)c2cc(NC(=O)CCC(F)(F)F)ccc2O[C@@H](C)CCCCO[C@H]1CN(C)C(=O)Nc1cccc2ccccc12	Pf Dd2 growth -85.0
CCCC(=O)N1CC2(C1)CN(C(=O)Cc1ccccn1)[C@@H](CO)c1[nH]c3cc(OC)ccc3c12	none (no result: Tcruzi prolif)
CC=Cc1ccc2n(c1=O)C[C@@H]1[C@@H](CO)[C@H](C(=O)NCCC)N(C(=O)C3CCOCC3)[C@H]21 (mixture of isomers)	none (no result: Pf Dd2 growth)
COC(=O)[C@@H]1[C@@H](CO)[C@@H]2Cn3c(ccc(-c4ccccc4OC)c3=O)[C@@H]2N1CC1CCCCC1	none (no result: Tcruzi prolif)
CC(C)CC#Cc1ccc([C@@H]2[C@@H](CO)N3CCCCN(S(=O)(=O)Cc4ccccc4)C[C@@H]23)cc1	Pf Dd2 growth -83
C[C@@H]1CN([C@@H](C)CO)C(=O)c2cc(C#Cc3ccccn3)cnc2O[C@@H]1CN(C)Cc1ccncc1	none
C[C@@H]1CN([C@@H](C)CO)C(=O)c2cc(NC(=O)CCC(F)(F)F)ccc2O[C@@H](C)CCCCO[C@@H]1CN(C)C(=O)Nc1cccc2ccccc12	Pf Dd2 growth -88.6
OC[C@@H]1[C@H](c2ccc(C3=CCCCC3)cc2)[C@@H](CNC2CCCC2)N1CC1CC1	Pf Dd2 growth -92 (no result: Tcruzi prolif)
COc1ccc(S(=O)(=O)N(C)C[C@H]2OCCCC[C@@H](C)Oc3ccc(NC(=O)CCCN(C)C)cc3C(=O)N([C@@H](C)CO)C[C@H]2C)cc1	none
C[C@@H]1CCCCO[C@H](CN(C)C(=O)Nc2ccc3c(c2)OCO3)[C@@H](C)CN([C@@H](C)CO)C(=O)c2cc(NS(C)(=O)=O)ccc2O1	none
N#Cc1ccc(-c2ccc(C3[C@@H]4CN(Cc5ccccc5F)C[C@H]3N4)cc2)cc1 (stereo not given in full)	Pf Dd2 growth -89! (no result: Tcruzi prolif)
N#Cc1ccc(-c2ccc3c(c2)[C@@H]2[C@@H](CCN2C(=O)C2CCC2)[C@H](CO)N3)cc1	none (no result: Tcruzi prolif)
CC(=O)N[C@@H]1CC[C@H](CCNC(=O)C2CC2)O[C@@H]1CO	none (no result: C diff growth)
